Screens as filed in PubChem BioAssay.
LmPK inh = qHTS Assay for Inhibitors of Leishmania Mexicana Pyruvate Kinase (LmPK). purified LmPK, Kinase-Glo ATP luminescence, 1 h. Potency, µM (highest dose often 57.5 µM), for the others: at the highest dose activity change, negative = inhibition, actives largely listed as inhibitors. actives 0.37% (n = 290,000); note: potency is the fitted concentration of half-maximal effect; % is set by controls: 0 for no effect and ±100 for the full control effect
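0.1 nM LmPK, 0.5 mM PEP, 0.1 mM ADP; 50 mM imidazole pH 7.2, 7 mM MgCl2, 50 mM KCl; 1 h RT. Kinase-Glo luminescence readout, normalized to no-enzyme (full inhibition) and uninhibited wells.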
Shiga inhibitor = A qHTS for Small Molecule Inhibitors of Shiga Toxin. Vero cells, Shiga toxin protein synthesis inhibition reporter. inhibition, % at 38.7 µM. actives 9.2% (n = 290,000). AID 2315, 2010; in the data active = inhibition mostly above about 28%, no sharp cut-off; inactive = mostly below about 43%; note: 0% is about no effect
TbPYK inhibitor = qHTS of Trypanosoma Brucei Inhibitors; pyruvate kinase (Trypanosoma brucei), Q57TT1; TbPYK enzyme, Kinase-Glo Plus ATP luminescence, 45 min; Potency, µM (top dose mostly 76.8 µM), without a hit: at the top dose activity, negative = inhibition, usual class: inhibitors; actives 0.12% (n = 410,000); AID 624173, 2012; note: potency is the fitted concentration of half-maximal effect; % is set by controls: 0 for no effect and ±100 for the full control effect; nearly all actives have a fitted effect of over 50% in size
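Glycolytic pyruvate kinase of T. brucei was incubated with substrate, test compound and 130 uM ADP for 45 minutes at room temperature. Luminescent Kinase-Glo Plus signal was measured after 10 minutes.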
FBPA Giardia inh = qHTS Assay for Inhibitors of Fructose-1,6-bisphosphate Aldolase from Giardia Lamblia. purified Giardia FBPA. actives 0.71% (n = 290,000). Potency, µM (top dose mostly 59.6 µM), for the others: at the highest dose activity, negative = inhibition, most hits filed as inhibitors; note: potency is the fitted concentration of half-maximal effect; % is set by controls: 0 for no effect and ±100 for the full control effect; nearly all actives have a fitted effect of over 55% in size
Target sequence (A8B2U2 whole entry, looked up): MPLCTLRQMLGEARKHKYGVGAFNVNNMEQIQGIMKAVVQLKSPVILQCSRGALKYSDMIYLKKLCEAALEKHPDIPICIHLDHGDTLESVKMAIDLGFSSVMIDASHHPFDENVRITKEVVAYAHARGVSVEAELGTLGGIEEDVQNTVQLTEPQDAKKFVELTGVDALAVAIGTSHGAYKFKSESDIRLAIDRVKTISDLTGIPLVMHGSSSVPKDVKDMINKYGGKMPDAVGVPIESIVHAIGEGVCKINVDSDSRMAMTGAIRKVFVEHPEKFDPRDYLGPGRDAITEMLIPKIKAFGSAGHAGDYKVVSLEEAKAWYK
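40 nM FBPA preincubated 10 min at RT with compound (up to 57.5 uM final), then substrate plus GAPDH/TPI/NAD/arsenate coupling and diaphorase/resazurin added. Fluorescence read after 20 min at RT, 525/598 nm.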
RE007 growth inh = qHTS Assay for Inhibitors of the HIV-1 protein Vpr. S. pombe RE007 Vpr strain, BacTiter-Glo ATP luminescence, 24 h. Potency, µM (doses to about 92.2 µM), for inactives: at the top dose activity change, negative = less growth, most hits filed as inhibitors. actives 0.21% (n = 360,000). AID 651644, 2012; active = well fitted falling curve with a large enough effect; inconclusive = small, poorly fitted or top-dose-only effect; inactive = no such curve, though single readings can be large or run the other way; note: potency is the fitted concentration of half-maximal effect; % is set by controls: 0 for no effect and ±100 for the full control effect; nearly all actives have a fitted effect of over 50% in size
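Fission yeast RE007 carrying one integrated HIV-1 vpr copy, seeded at OD 0.01 in PMG+AL medium with 23 nL pinned compound. Grown 24 h at 30 degrees; viability read by BacTiter-Glo luminescence after 5 min.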
Cycloheximide cs = Cycloheximide Counterscreen for Small Molecule Inhibitors of Shiga Toxin. cell reporter, cycloheximide protein synthesis inhibition counterscreen. max response, %. actives 12% (n = 300,000); in the data active = max response mostly above about 13%, no sharp cut-off; inactive = mostly below about 14%; note: read at 38.3 µM for the half of the compounds with a filed dose; 0% is about no effect
Active calls of the source: *; i = inactive; ? = inconclusive; / = no result given; [ ] = dose if it differs, or a comment. This is one part of a sample in which hits are shown more often than they occur. Unless noted, calls come from the whole dose curve; as a rule, active = well fitted curve in the direction sought with a large enough effect; inconclusive = small, poorly fitted or top-dose-only effect, or another doubt; inactive = no such curve, though single readings can be large; an effect the other way counts as inactive or inconclusive.

SMILES	LmPK inh	Shiga inhibitor	TbPYK inhibitor	FBPA Giardia inh	RE007 growth inh	Cycloheximide cs
CC1(C)CC(=O)C=C(NNC(=O)c2ccccc2O)C1	-24%	-16	-6%	/	?	-2
Cc1ccc(NC(=O)C2CCCO2)cc1[N+](=O)[O-] (configuration not stated)	-5%	31	-11%	5%	-19%	28*
CCOc1ncccc1C(=O)OCC(=O)c1ccc(C)c(C)c1	-5%	70*	-7%	-2%	-6%	43*
CCCCC/C=C\C/C=C\C/C=C\C/C=C\CCCC(=O)C(F)(F)F	/	25	/	-9%	/	3
O=C(CN1c2ccccc2S(=O)(=O)c2ccccc21)Nc1ccccc1Cl	/	/	0%	/	/	/
COc1ccc(NC(=S)Nc2ncccc2C)cc1OC	-5%	76*	-2%	?	-18%	46*
S=c1[nH]nc(-c2ccccn2)n1/N=C/c1ccccc1	4%	-13	?	-26%	8%	-4
OC1CCCN(C(=S)Nc2ccc(SC(F)F)cc2)C1 (configuration not stated)	0%	34*	-4%	-4%	4%	27*
COCCN(CCOC)C(=O)c1ccc(CSc2nc3ccccc3s2)cc1	-3%	53*	-6%	/	15%	32*
N#Cc1cc2ccccc2nc1SCc1ccccn1	-3%	147*	-2%	9%	-29%	59*
O=S(=O)(NCCc1nnc2ccc(SCc3ccccc3Cl)nn12)c1ccccc1	/	/	3%	/	/	/
CSc1nc(N)c(C(=O)NC2CCCCC2)s1	1%	75*	-1%	1%	/	38*
C/C=C1\NC(=O)[C@H]2CSSCC/C=C\[C@H](CC(=O)N[C@H](C(C)C)C(=O)N2)OC(=O)C(C(C)C)NC1=O (some centres not stated)	/	/	2%	/	/	/
CC(C)C/C(O)=C/c1nc2cc(Cl)ccc2oc1=O	-1%	25	0%	?	-15%	4
Cc1occc1C(=O)Nc1cccc(C(F)(F)F)c1	10%	14	8%	-6%	?	14
N#C/C(=C(/O)COc1ccccc1)c1nc2ccccc2s1	-1%	-18	-2%	11%	-8%	-3
COc1ccccc1CN(Cc1cc2cc(C)ccc2[nH]c1=O)Cc1nnnn1Cc1ccco1	-1%	53*	1%	9%	-10%	13
O=C(CC(Nc1ccc(Cl)cc1)C(=O)O)c1ccccc1 (configuration not stated)	?	42*	-19%	-6%	-16%	54*
Cc1cnc(CNc2cc(-c3ccccc3Cl)ncn2)cn1	/	/	/	-8%	/	/
O=C(N/N=C/c1ccc2c(c1)OCO2)c1ccc(COc2cccc3cccnc23)cc1	-10%	82*	-1%	5%	-3%	36*
Cc1cc(NC(=O)c2ccco2)ccc1NC(=O)c1ccco1	?	71*	-17%	-7%	-26%	22
CCCCN=Cc1sc2ccc(OCC)cc2c1O	9%	67*	-12%	-1%	-4%	69*
O=C(O)c1cc(NCc2cccs2)ccc1N1CCOCC1	0%	-7	2%	-5%	-5%	-4
COc1cccc(CNC(=O)N2CCC(CN3CCC(C)CC3)CC2)c1	/	/	-9%	/	/	/
COCCn1c(C)cc(/C=C2/NC(=O)N(c3cccc(Cl)c3)C2=O)c1C	-1%	64*	1%	-2%	?	38*
COc1cccc(CNC(=O)c2ccc(NC(=O)C3=CSCCO3)cc2)c1	-2%	116*	0%	/	19%	22*
O=C1/C(=C\c2ccc(O)cc2)SC(=S)N1/N=C/c1ccc(O)cc1	-9%	26	1%	-1%	-13%	12*
